A selection: hits, their analogues and other compounds. The true share with any hit is near 2.2%.
Shn3 inh set2: reduces Shn3 3'UTR luciferase signal in osteoblasts. Clone20 osteoblast Shn3 3'UTR firefly luciferase, 24 h. inhibition, % at 12.5 µM. actives 0.52% (n = 360,000);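 active means mean inhibition of at least 75% with every replicate also reaching 75%; inconclusive means mean inhibition at least 75% but some replicate below; inactive means mean inhibition below 75%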
PfHsp90 yeast 2: inhibits growth of yeast expressing Plasmodium falciparum Hsp90; inhibition, % at 9.4 µM; AID 504621; actives 0.32% (n = 310,000); S. cerevisiae expressing PfHsp90, BacTiter-Glo ATP, 48 h; yeast lacking PDR1 and PDR3 efflux regulators;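 active means every replicate shows inhibition above about 80%, whatever the replicate mean, limit read from the data; inconclusive means mean inhibition reaches the set limit but some replicate falls short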
Beta cell apopt: blocks beta cell apoptosis; INS-1E cytokine-induced death, ATP luminescence, 48 h; percent of positive-control rescue, neutral wells zero; protection from apoptosis, % (test concentration not listed); actives 0.8% (n = 300,000);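 active means Every replicate reaches about 75%, or at least half do and their mean reaches it too, limit read from the data; inconclusive means At least half of replicates reach the limit but their mean does not; inactive means Under half of replicates reach the limit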;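 further: higher means more ATP so stronger rescue from cytokine killing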
CSC inhib: blocks cancer stem cells; cancer stem cell-like cells viability, luminescence; inhibition, % at 7.5 µM; actives 1.1% (n = 300,000); AID 2717; in the data active means inhibition above about 75%; inconclusive means no clear call, values can overlap the other calls; tested in HMLE shEcad cells
Calb FLC: affects C. albicans growth with fluconazole; AID 1979; actives 0.57% (n = 300,000); C. albicans CaCi-2 (fluconazole-resistant clinical isolate) + fluconazole, Alamar Blue growth, 48 h; growth inhibition, % (no concentration beside the values);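 active means growth inhibition above about 58% in most replicates, limit read from the data, passing the limit was not always enough; inconclusive means exactly half the replicates above a set limit; inactive means most replicates below a set limit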;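 further: all wells also contain fluconazole at 8 µg/ml as a sub-toxic cotreatment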
Large screens that a line does not name were inactive.

COc1ccc(Nc2ncnc3scc(-c4ccc(OC)cc4)c23)cc1	none
CC(C)OC(=O)c1ccc2nc3ccccc3nc2c1	none
CC(=O)NC(c1ccc(Cl)cc1Cl)c1ccc2cccnc2c1O (stereo not given)	Shn3 inh set2 89, PfHsp90 yeast 2 106
CCCCc1ccc(N/C(N)=N/c2nc(C)cc(C)n2)cc1	Beta cell apopt 124 (no result: PfHsp90 yeast 2)
Cc1ccc(CNC(=O)CC2(CC3=NS(=O)(=O)c4ccccc4N3)CCCC2)cc1	none
CC(C)N1CCc2c(sc(NC(=O)c3cc4cc([N+](=O)[O-])ccc4s3)c2C(N)=O)C1	none (no result: Beta cell apopt, CSC inhib)
CN(C(=O)COC(=O)/C=C/c1ccc(Cl)c(Cl)c1)c1c(N)n(Cc2ccccc2)c(=O)[nH]c1=O	none (no result: CSC inhib)
CCOC(=O)c1c(N)sc2c(OCC)c(Br)ccc12	CSC inhib 79.4
COc1cccc(/C=C/C(=O)c2ccc3c(c2)OCO3)c1OC	none (no result: Calb FLC)
NC(Cc1ccc(C(F)(F)F)cc1)c1csc(Nc2ccc(S(N)(=O)=O)cc2)n1 (stereo not given)	none (no result: PfHsp90 yeast 2, Beta cell apopt, CSC inhib, Calb FLC)
S=C1Cc2ccccc2N1	PfHsp90 yeast 2 106.6 (no result: Beta cell apopt, CSC inhib)
O=C(C#Cc1ccccc1)c1cccc([N+](=O)[O-])c1	Shn3 inh set2 93, PfHsp90 yeast 2 152 (no result: Beta cell apopt, CSC inhib)
Cc1nn(C)c(NC(=O)c2ccccc2Cl)c1Cl	none
O=C(c1cc(-c2ccccc2)n[nH]1)N1CCc2c([nH]c3ccccc23)C1c1ccccn1 (stereo not given)	Calb FLC 98
COc1cc(/C=C2/C(=O)NN(c3cccc(Cl)c3)C2=O)cc(OC)c1O	none (no result: Beta cell apopt)
Oc1ccc(Nc2nc(-c3ccccc3O)nc3ccccc23)cc1	CSC inhib 83
O=c1[nH]nc(-c2n[nH]c(=O)o2)o1	none (no result: Beta cell apopt, CSC inhib, Calb FLC)
O=C(CN1c2ccccc2Sc2ccccc21)NNC(=O)Nc1ccc(Cl)c(Cl)c1	CSC inhib 101.4 (no result: Beta cell apopt)
O=C(Cn1cc(C(F)(F)F)cc(Cl)c1=O)NCc1ccc(F)cc1	none
COC(=O)[C@H](CC(C)C)N(Cc1ccccc1)S(=O)(=O)N(Cc1ccc(OC)cc1)[C@@H](CC(C)C)C(=O)OC	Beta cell apopt 116.2 (no result: Calb FLC)
O=C(Nc1ccccc1)C1=C[C@@H](c2csc3ccccc23)C[C@@H](OCc2ccc(CO)cc2)O1	CSC inhib 86
CCCCNc1c(-c2ccc(SC(C)CC)cc2)nc2ccccn12 (stereo not given)	CSC inhib 91.9
Cc1ccc(OS(=O)(=O)c2c(C)nn(C)c2Cl)c(C)c1	none
Cc1nc(NC(=O)c2ccc(F)cc2)sc1C(=O)Nc1ccc2c(c1)CCC2	none
CC1CN=C(NC(=O)c2cccc([N+](=O)[O-])c2)S1 (stereo not given)	none
CC(=O)N(Cc1ccc(F)cc1)C1=C(NCCc2ccccc2)C(=O)c2ccccc2C1=O	Beta cell apopt 105.9, Calb FLC 87.4
O=C(Nc1ccccc1)c1nc[nH]c1C(=O)NCCCCNC(=O)c1[nH]cnc1C(=O)Nc1ccccc1	none (no result: Calb FLC)
COc1ccc(C2=NOC(COc3ccc4c(C)cc(=O)oc4c3)C2)c(OC)c1 (stereo not given)	none (no result: PfHsp90 yeast 2)
CN(C)CCNc1nc2sc3c(c2c(=O)n1-c1ccc(F)cc1)CCCCC3	none
Oc1c(CN2CCN(c3ccccn3)CC2)cc(Cl)c2cccnc12	Beta cell apopt 109, CSC inhib inconclusive
CSCCC(c1nnnn1C1CCCC1)N1CCN(C/C=C/c2ccccc2)CC1 (stereo not given)	none (no result: PfHsp90 yeast 2, Beta cell apopt, CSC inhib, Calb FLC)
CCOC(=O)c1c(NC(=O)COC(=O)c2ccccn2)sc(C)c1C	none (no result: CSC inhib, Calb FLC)
COc1ccc(C(=O)NC(=S)NNC(=O)c2cnccn2)cc1	PfHsp90 yeast 2 94, Beta cell apopt 77, CSC inhib 88, Calb FLC 118
Cc1ccc(Nc2nc(N)c([N+](=O)[O-])c(NCCO)n2)cc1C	none (no result: Beta cell apopt, CSC inhib)
CCCOc1ccc(C2=CSC3=NCCN23)cc1[N+](=O)[O-]	none
O=C(Nc1cccc(Cl)c1)c1nc[nH]c1C(=O)NCCCNC(=O)c1[nH]cnc1C(=O)Nc1cccc(Cl)c1	CSC inhib 101 (no result: Calb FLC)
O=C1NN(c2ccccc2)C(=O)/C1=C/c1ccc(-c2ccc(C(=O)O)cc2)o1	none (no result: Beta cell apopt)
O=C1c2ccccc2NC(c2cn[nH]c2-c2ccc(Cl)cc2)N1O (stereo not given)	Calb FLC 90.6
O=C1CC(=O)OC(c2ccc([N+](=O)[O-])cc2)O1	Shn3 inh set2 98 (no result: PfHsp90 yeast 2, Beta cell apopt, CSC inhib, Calb FLC)
C=CCc1cc(Cl)ccc1OCCOCCNC(C)CC (stereo not given)	CSC inhib 130.5
CCOC(=O)c1c(CSC(=N)N)n(-c2ccc(C)cc2)c2cc(Br)c(OC(C)=O)cc12	CSC inhib 114.0 (no result: PfHsp90 yeast 2)
CCOc1ccccc1CNC(=O)c1ccc(NC(=O)C2=CSCCO2)cc1	none
BrC(=C\c1ccccc1)/C=N/n1cnnc1	Calb FLC 86.2 (no result: Beta cell apopt, CSC inhib)
c1ccc(Nc2nc(NCc3ccco3)c3ccccc3n2)cc1	Beta cell apopt 81.1
Cc1ccc(C(=O)c2coc3c2C(=O)C(=O)c2ccccc2-3)cc1	PfHsp90 yeast 2 141.4, Calb FLC 79.7
Cc1ccc(NC(=O)CN(C)S(=O)(=O)c2ccc(Cl)s2)c(O)c1	none (no result: PfHsp90 yeast 2, Calb FLC)
C[C@@H]1CN([C@@H](C)CO)C(=O)CCCn2nncc2CO[C@H]1CN(C)S(=O)(=O)c1ccc(-n2cccn2)cc1	none (no result: PfHsp90 yeast 2, Beta cell apopt, CSC inhib, Calb FLC)
O=C(NCc1ccc(F)cc1)c1ccc(CS(=O)(=O)Cc2ccccc2F)o1	Calb FLC 95
Cn1c(-c2ccccc2)cc2c3no[n+]([O-])c3ccc21	Shn3 inh set2 92.1, Beta cell apopt 106.1, CSC inhib 107.6
CN1CCc2c(sc(NC(=O)c3cc4cc([N+](=O)[O-])ccc4s3)c2C(N)=O)C1	Calb FLC 96.6 (no result: Shn3 inh set2, PfHsp90 yeast 2, Beta cell apopt, CSC inhib)
CCCCn1c(=O)c(CCC(=O)OCC(=O)NCc2ccc(OC)c(OC)c2)nc2ccccc21	Calb FLC 77 (no result: CSC inhib)
CC(C)N1CCc2c(sc(NC(=O)c3ccc4ccccc4c3)c2C(N)=O)C1	CSC inhib 78.6
Cc1oc(-c2ccc(Cl)cc2)nc1CN1CCCC(C(=O)NC2CC2)C1 (stereo not given)	none
CCN1Cc2c(/C=C/c3ccccc3)nc3ccc(OC)cc3c2N(c2cccc(Cl)c2)C1	CSC inhib 107.1
Cc1ccc(N=Cc2c(C)[nH]n(-c3nc4ccccc4[nH]3)c2=O)cc1	PfHsp90 yeast 2 91.2, Beta cell apopt 91.9, CSC inhib 94.8
C=CCN1N=C(c2ccc(NC(=O)c3ccccc3)cc2)CSC1=O	none
CCCCN(C)S(=O)(=O)c1ccc(C(=O)Nc2nnc(-c3ccco3)o2)cc1	Calb FLC 98
CCCCCCSc1ccc([C@@H]2[C@H]3C(=O)N(C)C(=O)[C@H]3[C@]3(C(=O)OC)CCCCN23)cc1OC	none (no result: Calb FLC)
CCCC(=O)NC(c1ccc(Cl)cc1Cl)c1ccc2cccnc2c1O (stereo not given)	Shn3 inh set2 92, Beta cell apopt 94, CSC inhib 109
COc1cccc(Cn2nnc(C(=O)Nc3cc(Cl)ccc3OC)c2N)c1	CSC inhib 79.5
C=CCNS(=O)(=O)NC(=O)C1=C(N2CCCC2)COC1=O	none (no result: CSC inhib, Calb FLC)
COc1ccc(C2=Nn3c(nnc3-c3ccccc3F)SC2)cc1OC1CCCC1	CSC inhib 82 (no result: Calb FLC)
CC1=[N+](C)c2c(ccc3cccnc23)C1(C)C	Shn3 inh set2 93 (no result: Beta cell apopt, CSC inhib, Calb FLC)
COc1cccc(NC(=O)Cn2nnc(C(=O)Nc3cc(Cl)ccc3OC)c2N)c1	none
CCCCCCN1C=CC=C/C1=C\C=C(C#N)C#N	none
